The full ranking holds about 35,000 sequences; the median of “fluorescence intensity (a.u.)” is about 10,000, and the highest 2% start at about 52,000. For the sample, the highest values were picked, then their nearest neighbours and some sequences at random.

Here are results for 48 sequences from paper PMC7819943, “Rice protein-binding microarrays: a tool to detect cis-acting elements near promoter regions in rice”.

The experiment addresses T1, OsWOX13 (Oryza sativa, UniProt Q5QMM3 1-267).
T1 sequence: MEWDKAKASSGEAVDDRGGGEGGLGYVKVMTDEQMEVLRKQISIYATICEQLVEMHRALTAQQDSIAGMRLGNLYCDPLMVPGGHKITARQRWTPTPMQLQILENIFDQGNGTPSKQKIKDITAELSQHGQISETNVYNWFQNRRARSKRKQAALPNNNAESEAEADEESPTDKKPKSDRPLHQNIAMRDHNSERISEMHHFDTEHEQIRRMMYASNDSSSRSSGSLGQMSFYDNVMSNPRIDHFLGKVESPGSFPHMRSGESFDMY
Description: protein-binding microarray (RPBM); PBS, 2% BSA, 51.3 ng/ul salmon testes DNA, 50 uM zinc acetate, 200 nM TF, 25 C, 1 h; high values mean tight binding. The settings on record: protein: recombinant; tags: N-terminal polyhistidine and DsRed monomer fusion (pET32a); label: CyDye5-dUTP incorporated in the synthesized complementary strand; 3' TTTTT single-stranded linker to array surface; dsDNA, one strand shown. Summed up:
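Binding signal is reported as fluorescence intensity per feature (arbitrary units) from an Axon 4000B scanner. Incubation used 200 nM of each Ni–NTA-purified, N-terminally polyhistidine- and DsRed-fused transcription factor from E. coli BL21-CodonPlus on a double-stranded custom Agilent array for 1 h at 25 °C, with 50 µM zinc acetate in the buffer, followed by washing.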
For “CTAAACACGTTGATGGGCCTGAATGGAGGAAGCCCATCGACGGAGTCACCTAGTGCAG”, the binding signal was 3790 fluorescence intensity (a.u.).
With “ACTGTGACACATGATGAACTGTTTATTTTGCATGATCTATCGGAGTCACCTAGTGCAG” the figure was 5480 fluorescence intensity (a.u.).
Turning to “TCTGTTGATGAATGGATTGATTGATGGATGGATGGATGGTCGGAGTCACCTAGTGCAG”, the binding signal is 64100 fluorescence intensity (a.u.).
Next, “ATTAAATTTTAAAATTTAATTTTAAATTGATTTTGATATTCGGAGTCACCTAGTGCAG”: 42600 fluorescence intensity (a.u.); “AATTGAAATAATTGGAAATTTTCATATTTATATATTAAACCGGAGTCACCTAGTGCAG”: 5800 fluorescence intensity (a.u.).
With “ACACTAATTAGGGAGATAATCTCTCTTGTGGTGTTTGTGTCGGAGTCACCTAGTGCAG”, the binding signal is 52300 fluorescence intensity (a.u.).
With “TGCCTTTGATTAATGTCATGATGTCACATGCTGAGATTCACGGAGTCACCTAGTGCAG”, the binding signal is 11900 fluorescence intensity (a.u.).
With “TCTTGATTGAAACAATCTTTTGATCCCATAATCTTGCCCGCGGAGTCACCTAGTGCAG”, the binding signal was 63700 fluorescence intensity (a.u.).
In the case of “AAAATTTGTCAATAAATATATAGGCAGTCCCGGTCCGTTCCGGAGTCACCTAGTGCAG”, the binding signal is 4490 fluorescence intensity (a.u.).
In the case of “TTGTGATTGATTTCACACCCAAACAACAAGTAGTCAGCTACGGAGTCACCTAGTGCAG”, the binding signal is 61300 fluorescence intensity (a.u.).
Regarding “CAGAATTTACAAAATGGATTGACCAAAAGCCTAATTAATTCGGAGTCACCTAGTGCAG”, the binding signal is 7770 fluorescence intensity (a.u.).
With “CATTGGAATTGATGATCACATTATACATGGATTTGACCCACGGAGTCACCTAGTGCAG” the figure was 30600 fluorescence intensity (a.u.); with “TTGAAATTGGAGATGATGTGACTGAAAAGTTGTGTGTGTACGGAGTCACCTAGTGCAG”, 21000 fluorescence intensity (a.u.); with “CAAATGAGCTAATACTTAATTAATAATGCGCTAATGGATCCGGAGTCACCTAGTGCAG”, 4340 fluorescence intensity (a.u.).
“TTATAATTATTTGTGTTGCAATGTATGTTTTGTTTATATACGGAGTCACCTAGTGCAG”: the binding signal was 9980 fluorescence intensity (a.u.).
On to “TCACAAAATAATTAACTTTAAAATTAAATTTTAGCAGCAGCGGAGTCACCTAGTGCAG”, for which the binding signal was 15100 fluorescence intensity (a.u.).
With “AAGATTGGATTCGCTGCAATACCATCACTAAACTCGGCTTCGGAGTCACCTAGTGCAG”, the binding signal is 12800 fluorescence intensity (a.u.).
Turning to “GTGTAATTATACTATAATTGTACTGTAATTACATCTGTCACGGAGTCACCTAGTGCAG”, the binding signal was 56600 fluorescence intensity (a.u.).
For “TTAATTAACGCGATTAATTAGCCGCAAATCTCAATCCAGGCGGAGTCACCTAGTGCAG”, the binding signal was 53200 fluorescence intensity (a.u.).
For the sequence “TTTGCCACTAATTAATCTACTAATGGCTTATGATAGTCATCGGAGTCACCTAGTGCAG”, the binding signal was 10700 fluorescence intensity (a.u.).
Turning to “ACGGAATGAACACTAATTTACTTAATACATAGAACCACGGCGGAGTCACCTAGTGCAG”, the binding signal is 19400 fluorescence intensity (a.u.).
In the case of “TCATAATTGGATGGCATTGTACTGTGATTTGTTTGTGTTGCGGAGTCACCTAGTGCAG”, the binding signal is 49200 fluorescence intensity (a.u.).
With “TTTGATTTGTTAATCCAGCTAGTCGTGGGGAATAGTGAAGCGGAGTCACCTAGTGCAG”, the binding signal is 42700 fluorescence intensity (a.u.).
On to “GTTCGATTGAGATAGCTCTTAACATCAGTGACTTCTAGCCCGGAGTCACCTAGTGCAG”, for which the binding signal is 3800 fluorescence intensity (a.u.).
With “AGTGATCATTGATCTAAACTACTTGCAGGTGACGCACACGCGGAGTCACCTAGTGCAG” the figure was 6200 fluorescence intensity (a.u.); with “AGCCAATCAGAATCCAAATAAAACATTCTTGCAGCAGGCGCGGAGTCACCTAGTGCAG”, 15900 fluorescence intensity (a.u.); with “TTGTATAAATGAGCTATCAGATTGGCTATAGATAAATTGGCGGAGTCACCTAGTGCAG”, 12000 fluorescence intensity (a.u.).
As to “TTGATTGCTTGTTTGATTGGTGGTTCTTGAGCGAGAAGAGCGGAGTCACCTAGTGCAG”, the binding signal is 63300 fluorescence intensity (a.u.).
Consider “ATTAAAATTATGAAATTTTAATGATTCATTAATCTCAAGACGGAGTCACCTAGTGCAG”, for which the binding signal was 14100 fluorescence intensity (a.u.).
In the case of “ATGAAAGGAGTTGATTTGCACCGGTTTTCAAAGATGAAAACGGAGTCACCTAGTGCAG”, the binding signal was 3470 fluorescence intensity (a.u.).
On to “TGCGTGATTGTTGGGATTATTTTATTAATTGATCCAATGGCGGAGTCACCTAGTGCAG”, for which the binding signal is 57200 fluorescence intensity (a.u.).
With “AATAATTAATTAATCATAGCTTGCAACTGCATATGTAGGGCGGAGTCACCTAGTGCAG” the figure was 56700 fluorescence intensity (a.u.); with “GATAGATGATATACCCGTTAACAATGAGACGTTTGTGGAGCGGAGTCACCTAGTGCAG”, 3270 fluorescence intensity (a.u.); with “GCAATAATAATTACTGATAGCCACCACTATCAATAATAATCGGAGTCACCTAGTGCAG”, 12600 fluorescence intensity (a.u.).
“TCGAGATGGATAATTAGATTGATTGATTGGCCGATAGCCCCGGAGTCACCTAGTGCAG”: the binding signal was 65100 fluorescence intensity (a.u.).
As for “TGCATGAATTGATCAACAAGACAAAAGTTACAAAACATGTCGGAGTCACCTAGTGCAG”, the binding signal is 4160 fluorescence intensity (a.u.).
For the sequence “TATTTTGCTTAAATGGCTGATTAGTCAAAGCATTTGGCCACGGAGTCACCTAGTGCAG”, the binding signal is 4720 fluorescence intensity (a.u.).
For the sequence “TTTGAGTGATTGACAGGAAACAAATCCACCACTATCTGTTCGGAGTCACCTAGTGCAG”, the binding signal was 62400 fluorescence intensity (a.u.).
As to “ACAAATTAGCTATTATATTGGCTATAGATGATTTGGAGTACGGAGTCACCTAGTGCAG”, the binding signal is 42300 fluorescence intensity (a.u.).
On to “CCCTTAATTAATTAAAACCGGTCACAGTATGTCCTTTAATCGGAGTCACCTAGTGCAG”, for which the binding signal was 41300 fluorescence intensity (a.u.).
Turning to “AAGATAGATAGATTCATCGCGATCGATCGAGCGGGAGGTACGGAGTCACCTAGTGCAG”, the binding signal was 22500 fluorescence intensity (a.u.).
Next, “TTATAACACAAATAATATAATAGATATATAGACTGTTGTCCGGAGTCACCTAGTGCAG”: 3650 fluorescence intensity (a.u.); “AGATGTTTGAATAATTGATACAATATCAGGAGCGAATATGCGGAGTCACCTAGTGCAG”: 4430 fluorescence intensity (a.u.); “CTCAAATTATTGTTAAACCTTCATATAAATCGACCCCAATCGGAGTCACCTAGTGCAG”: 7650 fluorescence intensity (a.u.).
Consider “GTGTTGTGATTCAATTAATTTGGCAGACACCAATTTGCTGCGGAGTCACCTAGTGCAG”, for which the binding signal was 23200 fluorescence intensity (a.u.).
On to “AATCCTAATTATAAGATTTAAGACCTTTCTCTTCACTTCACGGAGTCACCTAGTGCAG”, for which the binding signal was 9800 fluorescence intensity (a.u.).
Consider “CTTGTCTTATTTGATTGTTGCATTTACATTTATGCAATTTCGGAGTCACCTAGTGCAG”, for which the binding signal is 9350 fluorescence intensity (a.u.).
Regarding “TGAAAATGATGTCAATCAAACATGAGTGGGGCCTGCTTTGCGGAGTCACCTAGTGCAG”, the binding signal was 38500 fluorescence intensity (a.u.).
